# hgDAF-12 ag = agonists of H. glycines DAF-12 nuclear receptor; HEK293 GAL4-hgDAF12 UAS-luciferase reporter, agonist luminescence; normalized to butyrate control; activation, % at 6.8 µM; 370,000 compounds, 1.8% hits;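 active means activation above a cutoff set at the mean of all screened compounds plus 3 SD, cut at about 10% in these data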;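 further: 0% = DMSO wells and 100% = sodium butyrate wells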
# ssDAF-12 act = S. stercoralis DAF-12 activation, primary screen | HEK293 ssDAF-12/GRIP1 lit1-tk-luc reporter, luminescence; % of 3 µM dafachronic acid response | activation, % at 6.8 µM | AID 652126 | 370,000 compounds, 1% hits;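 active means activation above the mean over all tested compounds plus 3 SD, cut at about 0.9% in these data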;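 further: 0% = DMSO-only wells and 100% = 3 µM delta7-dafachronic acid wells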
# hcDAF12 agonist = H. contortus DAF-12 activation, primary screen. activation, % at 6.8 µM. HEK293 hcDAF-12 lit1-tk-luc reporter, luminescence; 0% DMSO, 100% Δ7-dafachronic acid. 370,000 compounds, 1.4% hits;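 active means activation above the mean of all tested compounds plus 3 SD, cut at about 5.5% in these data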;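 further: 100% = response to 3 µM Δ7-dafachronic acid high control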
# SMARCA2 activ = increases SMARCA2 function in MMTV reporter cells; AID 652017; 370,000 compounds, 1% hits; MG213 cells, MMTV-luciferase reporter, dexamethasone, overnight; activation, % at 9.1 µM; in the data active means activation above about 7.8%;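 further: 0% = vehicle wells and 100% = reference activator wells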
# DAX1 inh-1 = inhibitors of human orphan nuclear receptor DAX1 (NR0B1); P51843; HEK293 Gal4-DAX1 luciferase reporter, luminescence; inhibition, % at 6.75 µM; 340,000 compounds, 0.99% hits; AID 504766;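 active means inhibition above the mean over all tested compounds plus 3 SD, cut at about 4.2% in these data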;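 further: 0% = DAX1-transfected cells with DMSO and 100% = empty-vector control cells with DMSO; inhibition shows as a rise in luminescence from relieved DAX1 repression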
# Target sequence (P51843 207-470 limits assumed): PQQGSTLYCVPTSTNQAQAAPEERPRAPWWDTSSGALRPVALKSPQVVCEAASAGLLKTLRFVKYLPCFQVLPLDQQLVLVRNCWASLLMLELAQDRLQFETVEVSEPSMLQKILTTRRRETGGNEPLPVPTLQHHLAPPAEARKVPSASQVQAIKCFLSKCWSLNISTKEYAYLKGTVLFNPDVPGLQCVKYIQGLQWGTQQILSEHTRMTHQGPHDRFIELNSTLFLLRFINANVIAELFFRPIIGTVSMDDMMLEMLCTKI
# DAX1 inh-2 = inhibitors of DAX1 repression of SF-1 activated StAR promoter; HEK293T StAR-luciferase reporter, SF-1/DAX-1 repression relief; inhibition, % at 6.8 µM; 370,000 compounds, 1.1% hits; AID 652010;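 active means inhibition above the mean over all tested compounds plus 3 SD, cut at about 3.6% in these data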;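 further: 0% = DAX-1 cells with DMSO and 100% = cells lacking DAX-1 with DMSO; higher inhibition means more luminescence from relief of DAX-1 repression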
# DAX1 conf = NR0B1 (human) inhibition, confirmation; AID 652134; HEK293T StAR-promoter luciferase reporter, SF-1/DAX-1 repression; shares compounds with DAX1 inh-2; 2,400 compounds, 87% hits; inhibition, % at 6.8 µM;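 active means inhibition above the average of every tested compound plus 3 SD, cut at about 3.8% in these data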;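 further: 0% = DAX-1 cells with DMSO and 100% = no DAX-1 control cells with DMSO; active compounds raise luminescence by relieving repression of the StAR reporter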
# Target sequence (P51843 whole entry, looked up): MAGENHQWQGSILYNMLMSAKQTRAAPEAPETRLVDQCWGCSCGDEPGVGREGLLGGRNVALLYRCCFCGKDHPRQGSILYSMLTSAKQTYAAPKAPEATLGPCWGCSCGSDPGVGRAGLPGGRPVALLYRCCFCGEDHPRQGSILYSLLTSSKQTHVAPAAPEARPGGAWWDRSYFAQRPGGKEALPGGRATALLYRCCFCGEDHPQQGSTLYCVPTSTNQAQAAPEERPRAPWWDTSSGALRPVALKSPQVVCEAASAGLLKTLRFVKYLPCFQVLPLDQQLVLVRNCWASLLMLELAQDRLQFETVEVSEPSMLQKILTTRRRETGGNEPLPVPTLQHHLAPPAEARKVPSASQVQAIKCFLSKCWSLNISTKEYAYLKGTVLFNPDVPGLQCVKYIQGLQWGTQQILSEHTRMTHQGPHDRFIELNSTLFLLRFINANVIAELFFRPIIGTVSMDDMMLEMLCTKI
# SF1 AF2mut Luc = counter-screen for DAX1 inhibitors: nonselective inhibitors with SF-1 AF2 mutant | shares compounds with DAX1 inh-2 | HEK293 StAR-luciferase, luminescence | inhibition, % at 6.8 µM | 2,400 compounds, 78% hits | AID 652136;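 active means inhibition above the mean of all tested compounds plus 3 SD, cut at about 3% in these data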;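 further: 0% = DAX-1 transfected cells with DMSO and 100% = cells without DAX-1 with DMSO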
# SMARCA2 conf = confirmation of SMARCA2 (BRM) function activators | 3,500 compounds, 30% hits | MG213 cells, MMTV-luciferase with dexamethasone, luminescence, overnight; MG213 cells expressing E1A, Rb sequestered; DMSO wells 0%, reference activator 100% | AID 652260 | activation, % at 9.1 µM | shares compounds with SMARCA2 activ;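 active means activation above its plate's cutoff, the mean activation of tested wells plus 3 SD, cut at about 7.9% in these data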
# VP16 Luc act = counter-screen for SMARCA2 activators: GAL4-VP16 luciferase reporter activation; activation, % at 9.1 µM; 3,500 compounds, 41% hits; shares compounds with SMARCA2 activ; HEK293 GAL4-VP16 pG5luc reporter, luciferase luminescence; scaled: DMSO wells 0%, SAHA wells 100%;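 active means activation above the solvent-only control well mean plus 3 SD, averaged across control plates, cut at about 5.2% in these data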
# LXRb hcDAF ctr = LXR-beta agonism as hcDAF-12 counter-screen. shares compounds with hcDAF12 agonist. HEK293 Gal4-LXR tk-luc reporter, luminescence, 24 h; normalized: DMSO 0%, positive control 100%. activation, % at 6.8 µM. 3,400 tested, under 10 active. AID 743027;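 active means mean percent activation of the reporter above a cutoff set as the average over tested compounds plus their standard deviation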
# hcDAF12 conf = hcDAF-12 agonism, confirmation assay | shares compounds with hcDAF12 agonist | HEK293 hcDAF-12 lit1-tk-luc reporter, luminescence; % of Δ7-dafachronic acid response | activation, % at 6.8 µM | 3,400 compounds, 61% hits | AID 743032;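 active means mean activation across triplicate tests above the threshold derived from the earlier primary screen, cut at about 5.5% in these data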;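 further: 0% = DMSO only wells and 100% = 3 µM Δ7-dafachronic acid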
# hgDAF12 conf = confirmation of H. glycines DAF-12 agonists; shares compounds with hgDAF-12 ag; HEK293 GAL4-hgDAF12 luciferase reporter, agonist mode; percent of butyrate response; activation, % at 6.8 µM; 3,300 compounds, 80% hits;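 active means mean activation over triplicate wells above the hit cutoff derived from the earlier primary screen, cut at about 11% in these data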;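 further: 0% = DMSO low control and 100% = 2 mM sodium butyrate high control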
# LXRb DAF12 ctr = activates human LXR-beta, counter-screen for DAF-12 agonists; shares compounds with hgDAF-12 ag; HEK293 Gal4-LXR luciferase reporter, 24 h; activation, % at 6.8 µM; 3,300 tested, under 10 active; AID 743051;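 active means mean activation of the triplicate above a set limit carried over from the primary screen, none filed active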
# An asterisk follows results filed as active; x = not tested or not shown. Sampled rows, rich in hits. Any-hit rate of the full collection: about 4.8%.
SMILES,hgDAF-12 ag,ssDAF-12 act,hcDAF12 agonist,SMARCA2 activ,DAX1 inh-1,DAX1 inh-2,DAX1 conf,SF1 AF2mut Luc,hgDAF12 conf,LXRb DAF12 ctr,others
ON=C(CCc1ccccc1)c1ccccc1,15*,0,7.0*,8,x,5.1*,12*,6.7*,16*,1,LXRb hcDAF ctr=1;hcDAF12 conf=5.8*
Cc1cc(C)c2c(c1)/C(=N/NC(=O)c1ccc(O)cc1)CCC2,4,-2,0,0,-1,0,x,x,x,x,
CC1CCN(S(=O)(=O)N2CCC(C(=O)NCCC3=CCCCC3)CC2)CC1,0,-2,2,0,1,0,x,x,x,x,
CCOCC(=O)Nc1cc(C(=O)NCCc2ccccc2)ccc1Cl,14*,0,4,2,2,4.5*,9.0*,4.3*,13*,0,
CC(C)NC(=O)c1ccccc1-c1ccccc1,2,-1,-1,-1,1,0,x,x,x,x,
Cc1ccc(NC(=S)NC(=O)C2CCCC2)c(Br)c1,15*,0,6.3*,6,1,9.3*,9.5*,4.7*,21*,1,
c1ccc(Cn2ccc3ccc(-c4ccc5ccn(Cc6ccc7ccccc7c6)c5c4)cc32)cc1,4,0,-1,4,x,0,x,x,x,x,
CCCCCc1nnc(NC(=O)C2=COCCO2)s1,20*,1.9*,9.0*,3,3,11*,10*,5.0*,14*,1,LXRb hcDAF ctr=1;hcDAF12 conf=8.0*
COc1ccc(/C=C2\CCc3ccccc3C2=O)cc1Cn1nc(C)cc1C,-4,-2,-4,-2,-1,-2,x,x,x,x,
O=C1Nc2ccccc2N(C(=O)c2c(F)cccc2F)C1c1nc2ccccc2[nH]1 (stereo unspecified),23*,0,4,10*,x,14*,4.2*,3.1*,11*,0,SMARCA2 conf=4;VP16 Luc act=10*
Cc1ccc2nc(-c3ccc(NC(=O)CCN4C(=O)c5ccccc5C4=O)cc3)sc2c1,17*,0.9*,8.7*,2,0,5.9*,15*,4.5*,21*,1,LXRb hcDAF ctr=2;hcDAF12 conf=8.3*
Cc1ccc(OCCCCN2CCC(C)CC2)c(Br)c1,0,-2,-1,-3,0,0,x,x,x,x,
COc1ccc(-c2cn3cccc(C)c3n2)cc1F,18*,1.0*,7.9*,7,2,5.0*,14*,9.0*,16*,1,LXRb hcDAF ctr=1;hcDAF12 conf=5
COC(=O)C(Cc1ccccc1)NC(=O)CC(C)CC(=O)Nc1ccc(OC)cc1OC (stereo unspecified),4,-1,0,-3,2,1,x,x,x,x,
COCCCN1CC(=O)N2C(c3ccc(C)cc3)c3[nH]c4ccccc4c3C[C@H]2C1=O (stereo partly specified),-2,0,2,0,-1,-1,x,x,x,x,
Cn1cc(/C=C/C(=O)N2CCCC(C(=O)c3cccc4ccccc34)C2)cn1 (stereo unspecified),-2,-2,-1,-4,1,1,x,x,x,x,
CCNC(=O)C1CCCN(Cc2ccc(OCc3ccccc3)cc2)CC1 (stereo unspecified),4,-2,1,-1,x,0,x,x,x,x,
Cc1ccc2nc(-c3ccc(NC(=S)NC4CC(C)(C)NC(C)(C)C4)cc3)sc2c1,19*,1,5,13*,4.4*,7.5*,12*,10*,17*,1,SMARCA2 conf=-8;VP16 Luc act=16*
NC(=O)Cn1nc([N+](=O)[O-])nc1Oc1ccccc1C(=O)N1CCOCC1,10,-1,0,-4,2,0,x,x,x,x,
COc1ccc2nc(NC(=O)Nc3ccccc3)sc2c1,22*,1,8.1*,0,0,11*,14*,8.8*,23*,1,LXRb hcDAF ctr=2;hcDAF12 conf=5
NNC(=O)c1cccc(COc2ccc3c(c2)CCC3)c1,22*,1,5,5,-5,4.9*,15*,5.1*,22*,1,
O=C(NCCC1=CCCCC1)c1ccc(F)c(S(=O)(=O)N2CCOCC2)c1,1,0,0,2,-1,0,x,x,x,x,
CCC(=O)Nc1ccc2c(c1)ncn2-c1ccc(C)cc1,13*,0,3,8.6*,2,7.4*,9.0*,5.5*,11*,0,SMARCA2 conf=6;VP16 Luc act=8.7*
C=CCNc1nc(-c2cc3ccccc3o2)cs1,18*,1.5*,9.1*,3,0,6.5*,14*,4.1*,18*,1,LXRb hcDAF ctr=2;hcDAF12 conf=8.3*
Cc1ccc(NC(=O)CSc2nnc(N)s2)c([N+](=O)[O-])c1,-1,-2,-1,1,0,1,x,x,x,x,
CN1CCN(CCOCCOc2c(Cl)cc(Cl)cc2Cl)CC1,4,-1,-2,2,-2,0,x,x,x,x,
CC(=O)N/N=C\c1cccc(OC/C=C/c2ccccc2)c1,14*,0,3,6,-2,10*,8.9*,5.2*,16*,1,
O=C(Nc1ncccc1O)c1cccc(S(=O)(=O)N2CCCC2)c1,-1,-1,-1,-2,0,1,x,x,x,x,
CCN(CC)CCNC(=O)c1cc2c(=O)n(CC)c3ccccc3c2s1,0,-1,2,5,1,1,x,x,x,x,
CC(=O)Nc1sc(C)c(C)c1C(=O)OCC(=O)N(C)C1CCS(=O)(=O)C1 (stereo unspecified),1,-1,1,-2,0,0,x,x,x,x,
